An excerpt weighted towards active compounds, which were near 28% of everything screened.
CYP2C9 inh – inhibitors of human CYP2C9 | inhibition, % at 5 µM | 96,000 tested, 20% active | CYP2C9 Supersomes, luciferin-H conversion, luminescence | P11712;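 active = blocking of liver enzyme CYP2C9 beyond about 50% at 5 µM, limit read from the data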
CYP2C19 inhib – human CYP2C19 inhibition; P33261; CYP2C19 Supersomes, luciferin-H EGE luminescence, 30 min; inhibition, % at 5 µM; 96,000 tested, 21% active; AID 778;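 active = CYP2C19 inhibition above a set limit at 5 µM in the primary screen, cut at about 50% in these data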
Target sequence (P33261 whole entry, looked up): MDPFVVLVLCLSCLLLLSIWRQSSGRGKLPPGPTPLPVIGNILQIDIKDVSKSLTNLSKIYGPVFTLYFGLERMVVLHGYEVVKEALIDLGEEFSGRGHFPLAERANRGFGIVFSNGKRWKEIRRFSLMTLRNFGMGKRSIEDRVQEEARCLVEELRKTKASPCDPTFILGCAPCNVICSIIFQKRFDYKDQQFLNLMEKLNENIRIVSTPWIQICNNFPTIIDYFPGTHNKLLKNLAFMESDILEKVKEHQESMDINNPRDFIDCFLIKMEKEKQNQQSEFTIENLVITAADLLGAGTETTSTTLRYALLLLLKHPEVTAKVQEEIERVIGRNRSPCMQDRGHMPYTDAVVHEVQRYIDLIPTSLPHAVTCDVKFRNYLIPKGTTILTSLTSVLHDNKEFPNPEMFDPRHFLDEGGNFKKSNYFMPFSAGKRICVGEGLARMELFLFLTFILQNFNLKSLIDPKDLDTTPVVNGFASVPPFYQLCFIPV
Mac1 fbg inh – CD11b/CD18-fibrinogen binding inhibition. P05107+P11215. K562 CD11b/CD18 adhesion to fibrinogen, ATPlite luminescence; Mn2+ added to activate the integrin. inhibition, % at 10 µM. 93,000 tested, 0.54% active;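 active = primary inhibition of 50% or more at 10 µM, then 40% or more on retest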
CYP2C9 act – increases human cytochrome P450 2C9 activity; P11712; recombinant CYP2C9, luciferin-H conversion, luminescence; active compounds read high; factor 1 = untreated enzyme, 0 = blocked; activation factor at 5 µM; 96,000 tested, 1.4% active; AID 1024;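 active = activation factor of 2 or more for CYP2C9 at a 5 µM dose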
CYP2C19 act – increases human CYP2C19 enzyme activity. recombinant CYP2C19, luciferin-H EGE luminescence; active compounds read high; 0 = fully inhibited enzyme, 1 = untreated enzyme. activation factor at 5 µM. 96,000 tested, under 10 active. AID 1025;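 active = activation factor of at least 2 at 5 µM in the primary screen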
CD11b adhes enh – CD11b/CD18-fibrinogen binding enhancement; P05107+P11215; AID 1499; activation, % at 10 µM; K562 CD11b/CD18 adhesion to fibrinogen, ATPlite luminescence; 93,000 tested, 0.07% active;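 active = 10 µM primary screen giving 50% or more activity, confirmed by 40% or more on retest at that dose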
Each line names hits and unclear results; the compound was inactive in the other large screens.

COCCNC(=O)CCc1nc(-c2ccccc2)no1	none (no result: Mac1 fbg inh, CD11b adhes enh)
CCC(CO)Nc1ncnc2c1cnn2-c1ccc(Cl)cc1 (stereo unspecified)	CYP2C9 inh 65.2
CCOC(=O)c1sc(NC(C)=O)nc1-c1ccccc1	none (no result: Mac1 fbg inh, CD11b adhes enh)
C/C(=N\NC(=O)c1cccc(F)c1)c1ccc(Br)s1	none (no result: Mac1 fbg inh, CD11b adhes enh)
CCOC(=O)c1c(-c2cccs2)csc1NC(=O)CC(C)C	none
CC(=O)N(Cc1ccco1)C1(C(=O)NC2CCCC2)CCCCC1	none
CCN(CC)c1ccc(CNC23CN4CN(CN(C4)C2)C3)cc1	none
CC(=O)CCc1c[nH]c2c(C(=O)O)cccc12	none
c1ccc(CCn2nnnc2CN2CCCc3ccccc32)cc1	CYP2C9 inh 67, CYP2C19 inhib 96
O=C1CC(N2CCC(c3nc4ccccc4o3)CC2)C(=O)N1Cc1cccs1 (stereo unspecified)	none
Cc1ccc(C)c(CSC2=NCCN2C(=O)Cc2ccc([N+](=O)[O-])cc2)c1	none (no result: CYP2C9 inh, CYP2C19 inhib, CYP2C9 act, CYP2C19 act)
CC(C)c1ccc(NC(=O)COc2nnc(-c3cccs3)c(-c3cccs3)n2)cc1	CYP2C9 inh 86, CYP2C19 inhib 80
Cc1cc(SCCOc2ccc(Br)cc2)nc(N)n1	CYP2C9 inh 54
COCCNC(=O)C(c1ccc(C)o1)N(C(=O)c1snc(C(N)=O)c1N)c1cccc(C)c1 (stereo unspecified)	none
Cc1cc(-c2ccccc2)n(-c2ccc(C(=O)N3CCN(c4ncccn4)CC3)cc2)n1	CYP2C9 inh 60.9
CNc1nn(-c2cccc(Cl)c2)nc1N	none
Cc1cc(=O)n(C)c(=O)n1CC(=O)N1CCCCCC1	none (no result: Mac1 fbg inh, CD11b adhes enh)
O=C(Oc1ccccc1)c1cccc(N2C(=O)CCC2=O)c1	CYP2C9 inh 50.7, CYP2C19 inhib 65.7
Cc1ccccc1NC(=O)c1cccc(S(=O)(=O)Oc2ccc([N+](=O)[O-])cc2)c1	CYP2C19 inhib 80
Cn1c(=O)oc2cc(S(=O)(=O)NCCc3ccccc3)ccc21	CYP2C19 inhib 80
O=C(CSc1nc2ccccc2[nH]1)N1CCCCC1	CYP2C19 inhib 88
Cc1ccc(-n2nc(C)c3c(C)cc(=O)[nH]c32)cc1	none
S=c1nc(C2CCCCC2)[nH][nH]1	none
CCC(=O)Nc1nc(C)c(C(=O)N2CCCCC2)s1	none
CC(=O)c1ccc(-n2nnnc2SCC(=O)NNC(=O)c2ccco2)cc1	none (no result: Mac1 fbg inh, CD11b adhes enh)
O=P(OC1CCCCC1)(OC1CCCCC1)C(O)c1ccccc1 (stereo unspecified)	CYP2C9 inh 55.4, CYP2C19 inhib 64.6
O=c1c2cc(-c3ccccc3)sc2ncn1/N=C/c1ccco1	none
CCNC(=O)/C(C#N)=C/c1c(N(Cc2ccccc2)Cc2ccccc2)nc2ccccn2c1=O	none (no result: CYP2C9 inh, CYP2C19 inhib, CYP2C9 act, CYP2C19 act)
Cc1ccc(C(=O)NCC(=O)OC(C)C(=O)NCCC2=CCCCC2)cc1C (stereo unspecified)	none (no result: CYP2C9 inh, CYP2C19 inhib, CYP2C9 act, CYP2C19 act)
O=C(CCC(=O)N1CCc2ccccc21)Nc1ccccc1	CYP2C19 inhib 92
Cc1cccc(-n2nnc3cnn(C)c3c2=O)c1	none (no result: Mac1 fbg inh, CD11b adhes enh)
Clc1ccc2[nH]c3c(c2c1)CCc1cn[nH]c1-3	CYP2C9 inh 55
CCC(C)NC(=O)C1c2cc(OC)c(OC)cc2C(=O)N(C)C1c1cccs1 (stereo unspecified)	none (no result: Mac1 fbg inh, CD11b adhes enh)
CCN(CCNS(=O)(=O)c1ccc2[nH]c(=O)sc2c1)c1ccccc1	CYP2C19 inhib 100
O=C(CSc1nc2cc(Cl)ccc2o1)c1cccs1	CYP2C9 inh 60.2, CYP2C19 inhib 57.6
Cc1ccc(CSC2=NCCN2C(=O)C2CC2)cc1	CYP2C19 inhib 92
C=CCSc1nnc(NC(=O)CSc2nc3ccccc3o2)s1	CYP2C9 inh 82.3, CYP2C19 inhib 58.8
c1ccc(CSc2nnc(-c3ccncc3)o2)cc1	CYP2C9 inh 93.3, CYP2C19 inhib 97.1
O=C(CN1C(=O)CCC1=O)Nc1nc(-c2ccc(Oc3ccccc3)cc2)cs1	none (no result: CYP2C9 inh, CYP2C19 inhib, CYP2C9 act, CYP2C19 act)
Cc1cc(=O)[nH]c(Nc2ccc(C(=O)OC(C)C)cc2)n1	none
CC1CCc2c(sc(NC(=O)CSc3nnc(-c4ccccc4)o3)c2C#N)C1 (stereo unspecified)	none (no result: CYP2C9 inh, CYP2C19 inhib, CYP2C9 act, CYP2C19 act)
Cc1cccc(N(C)S(=O)(=O)c2ccc3[nH]c(=O)c(=O)[nH]c3c2)c1	none (no result: Mac1 fbg inh, CD11b adhes enh)
CCCn1c(SCC(=O)Nc2ccccc2Oc2ccccc2)n[nH]c1=O	CYP2C9 inh 74, CYP2C19 inhib 81
COc1cccc(-c2[nH]nc3c2C(c2ccsc2)C(C#N)=C(N)O3)c1 (stereo unspecified)	none (no result: Mac1 fbg inh, CD11b adhes enh)
COc1ccc(Cc2nc(-c3ccccn3)no2)cc1	none
CC(C)(C)NC(=O)NC(=O)COC(=O)COc1ccc2c(c1)CCC2	CYP2C19 inhib 50.0
COc1cccc(N=C2SC(C(=O)Nc3ccccc3F)CC(=O)N2C)c1 (stereo unspecified)	CYP2C9 inh 62
COc1ccc(C(=O)NCCc2nnc(SCc3nc4ccccc4c(=O)[nH]3)n2C)cc1	CYP2C9 inh 84.1
COc1nc(Nc2ccc(C(C)=O)cc2)nc(OC)n1	CYP2C9 inh 51, CYP2C19 inhib 51
COc1ccc(NC(=O)c2cccc(OC(F)F)c2)cc1Cl	CYP2C19 inhib 69
CCCC(=O)Nc1nc2c(c(=O)[nH]1)CCCC2	none
O=C(NCS(=O)(=O)c1ccccc1)c1ccccc1	CYP2C19 inhib 70.3
CCCN(CCC)C(=O)C[n+]1cccc(/C=N/O)c1	none (no result: CYP2C9 inh, CYP2C19 inhib, CYP2C9 act, CYP2C19 act)
Cc1cc(C)cc(CC2CC(=O)N(c3ccc(Cl)cn3)C2=O)c1 (stereo unspecified)	none
Cc1ccc(SCCNS(=O)(=O)c2ccc(F)cc2)cc1	CYP2C9 inh 88, CYP2C19 inhib 96
COC(=O)CCC(=O)N1CCc2cc(S(=O)(=O)N3CCc4ccccc43)ccc21	none
Cc1ccc(OCC(=O)N2CCN(c3nnc(-c4ccccc4)c4ccccc34)CC2)cc1	none
CC(C)C(=O)Nc1cccc(C(=O)Nc2nncs2)c1	none
COc1ccc(OCc2nn3c(-c4ccco4)nnc3s2)cc1	CYP2C9 inh 59, CYP2C19 inhib 57
Cc1cccc2cc(COC(=O)C3CCCO3)c(=O)[nH]c12 (stereo unspecified)	none
CCC1SC(=NC(=O)c2ccc(Cl)c(Cl)c2)NC1=O (stereo unspecified)	CYP2C9 inh 58
Cc1cc(C(=O)NCc2cccnc2)cs1	none
COC(C(=O)Nc1ccc(S(=O)(=O)Nc2cccc3ccccc23)cc1)c1ccccc1 (stereo unspecified)	none (no result: CYP2C9 inh, CYP2C19 inhib, CYP2C9 act, CYP2C19 act)
COc1ccc(CCn2c(C)cc3c(c2=O)C(c2ccncc2)C(C#N)=C(N)O3)cc1OC (stereo unspecified)	CYP2C9 inh 79, CYP2C19 inhib 83
Cc1ccc(SCc2nc(N)nc(Nc3ccccc3C)n2)cc1C	none (no result: CYP2C9 inh, CYP2C19 inhib, CYP2C9 act, CYP2C19 act)

Screening results (PubChem BioAssay)
